Experimental data as given in PubChem BioAssay AID540333 (Southern Research Specialized Biocontainment Screening …, 2011).
In all, about 10,000 compounds went through this assay and about 320 (3.2%) were called active. Many of the other results were omitted from the sample, so actives are more common in it than they were. A number with no mark means an inactive call. No stated cut-off is given here; in the data, active means CPE inhibition mostly above about 9.1% (no sharp cut-off); inactive means mostly below about 7.2%.

Assay: Dengue virus cytopathic effect inhibitors, cell-based, CPE readout, HTS (AID 540333)
Conditions: Dengue virus CPE inhibition in host cells, at 20 µM; hits give high values

Row | Compound | CPE inhibition
1 | COc1cccc(-c2c(-c3cc(OC)cc(OC)c3)n(C)c3ccc(-c4ccc5[nH]ccc5c4)cc23)c1 | 2.75%
2 | CCOC1OC(=O)C(Cl)=C1Nc1ccc(C)cc1C (centres undefined) | 0.385%
3 | CC(C)(C)OC(=O)CNC(=O)c1[nH]cnc1C(=O)NC1CCN(C(=O)OC(C)(C)C)CC1 | inactive
4 | CC(C)C[C@@H](COc1ccccc1)N1CCN(Cc2ccccc2)CCC1=O | 0.51%
5 | CCCc1nnc(NC(=O)CCC(=O)N2CCN(C3c4ccccc4-c4ccccc43)CC2)s1 | inactive
6 | COc1ccc([C@H]2CC(=O)C=C(c3cccc(OC)c3)C2)cc1 | inactive
7 | COc1cccc(C(C)NC(=O)c2c(F)cccc2Cl)c1 (centres undefined) | 0.965%
8 | CCCCCCNC(=O)CC(NS(=O)(=O)c1ccc(OC)cc1)C(C)C (centres undefined) | 0.025%
9 | O=C(NCc1nnc(SCc2ccc(F)cc2)n1-c1ccc(F)cc1)C12CC3CC(CC(C3)C1)C2 | 9.94% (active)
10 | CC(C)CC(COCc1ccc(Cl)cc1)N1CCN(C(=O)c2ccc(C(F)(F)F)cc2)CCC1=O (centres undefined) | 12.7% (active)
11 | CC(C)(C)N1C(=O)[C@H]2[C@@H](c3ccc(Br)cc3)N3C(=O)N(c4ccccc4)C(=O)[C@@]3(C)[C@H]2C1=O | 2.17%
12 | O=C(Nc1nc2ccccc2s1)c1ccc(N2CCCCC2)c([N+](=O)[O-])c1 | 2.82%
13 | CCOc1ccc(C(=O)Nc2cccc(-c3nc4ccccc4[nH]3)c2C)cc1[N+](=O)[O-] | 1.88%
14 | Cc1ccc(NC(=O)OCCN2CCN(S(=O)(=O)c3ccc(C)cc3)CCC2=O)cc1 | 0.55%
15 | CCn1c(SCC(=O)N2c3ccccc3CCc3ccccc32)nnc1-c1ccc(OC)cc1 | 1.05%
16 | CCCCSc1nnc(CNC(=O)C23CC4CC(CC(C4)C2)C3)n1Cc1ccccc1 | 8.5% (active)
17 | CC(C)COP(=O)(c1ccc(N(C)C)cc1)C(Nc1ccccc1)c1cccnc1 (centres undefined) | 0.73%
18 | COc1ccc(CN2C(=O)/C(=C/c3ccncc3)SC2=S)cc1 | inactive
19 | CC1=CC(C)(C)N(C(=O)CSc2nnc(N)s2)c2ccccc21 | 0.04%
20 | CC(=O)c1cccc(NC(=O)CCCOc2ccc(C)cc2)c1 | inactive

Row | Compound | CPE inhibition
21 | Cc1cccc(CSC(Nc2ccc(F)cc2)=C(C#N)C#N)c1 | 0.46%
22 | Cc1cccc2cc(C3CC(c4ccco4)=NN3C(=O)CCC(=O)O)c(Cl)nc12 (centres undefined) | inactive
23 | CCCN(CC(=O)Nc1ccc(F)c(F)c1F)CC(=O)Nc1c(Cl)cccc1Cl | 1.15%
24 | CCc1nc2c(c(=O)c3ccccc3n2C)c(=O)n1C1CCCCCC1 | 13.5% (active)
25 | CC(C)CNC(=S)Nc1ccc(S(N)(=O)=O)cc1 | 0.36%
26 | COCc1nnc(NC(=O)c2cc(OC)c(OC)cc2[N+](=O)[O-])s1 | 0.875%
27 | Cc1cccc(-c2nsc(SCC(=O)NCc3ccc4c(c3)OCO4)n2)c1 | 0.255%
28 | C#CCNC(=O)C1=C[C@@H](c2ccc(C(F)(F)F)cc2)C[C@@H](OCc2ccc(CO)cc2)O1 | 2.77%
29 | CC(C)(C)c1ccc(C(=O)NCc2nnc(SCC(=O)N3CCCc4ccccc43)n2-c2ccccc2)cc1 | 5.59%
30 | NC(=O)CC(NC(=O)Cc1cccc2ccccc12)c1ccc(NCc2ccccc2)c([N+](=O)[O-])c1 (centres undefined) | 2.03%
31 | O=C(COc1ccccc1-c1ccccc1)NCCN1C(=O)S/C(=C\c2cccnc2)C1=O | 2.91%
32 | Cc1ccc(NC2=C(Cl)C(=O)OC2OC(=O)c2ccco2)cc1C (centres undefined) | 14% (active)
33 | COc1cc(SC)ccc1C(=O)NCCc1ccccc1 | 0.785%
34 | C/C(=N\Nc1ccc([N+](=O)[O-])cc1)c1ccc(-n2nncc2C)cc1 | inactive
35 | COc1ccc(-n2c(SCc3ccc([N+](=O)[O-])cc3)nnc2-c2ccc(C)cc2)cc1 | 11.5%
36 | CCN(CC)c1ccc(S(=O)(=O)Nc2cc(Cl)ccc2Cl)cc1NC(=S)NC(=O)C1CCCC1 | 26.9% (active)
37 | O=C(NCCc1nc2ccccc2[nH]1)c1ccc(Cl)c([N+](=O)[O-])c1 | 0.05%
38 | O=C(NNc1ccccc1Cl)C(O)(c1cccc(C(F)(F)F)c1)c1cccc(C(F)(F)F)c1 | 20.4% (active)
39 | COCCCNCCCCOc1ccc(Br)cc1C | inactive
40 | Cc1cccc(/C(N)=N/OC(=O)c2ccc3c(c2)OCO3)c1 | 0.195%

Row | Compound | CPE inhibition
41 | O=C(/C(=C\c1ccccc1)c1nc2ccccc2[nH]1)c1ccc(Cl)cc1 | inactive
42 | COc1ccc(CCNC(=O)CC2SC(=NCCc3ccccc3)NC2=O)cc1 (centres undefined) | inactive
43 | O=C(O)c1ccc(NC(=O)c2cccc(N3C(=O)C4C5CCC(C5)C4C3=O)c2)cc1 (centres undefined) | 1.22%
44 | COc1ccc(N(C(=O)CSCC(=O)Nc2cc(C)on2)C(C(=O)NC2CCCCC2)c2ccc(O)c(O)c2)cc1 (centres undefined) | inactive
45 | CCC(C)Sc1nnc(CNC(=O)C23CC4CC(CC(C4)C2)C3)n1C1CCCCC1 (centres undefined) | 12.2% (active)
46 | O=c1[nH]cnc2c1c(-c1ccccc1)cn2-c1ccc(Br)cc1 | 11.8% (active)
47 | COc1ccc(C(=O)N(CC2CCCO2)C(C(=O)NCCC(C)C)c2ccc(C)cc2)cc1OC (centres undefined) | inactive
48 | C/C(=N\Nc1ccc(Cl)c(Cl)c1)c1ccc(-n2ccnc2)cc1 | inactive
49 | COc1cccc(-c2ncc3ccccc3c2CO)c1 | inactive
50 | CC(=O)NS(=O)(=O)c1ccc(NC(=O)C2c3ccccc3Oc3ccccc32)cc1 | inactive
51 | COc1cccc(NC(=O)CCSc2ccc(C)cc2)c1 | inactive
52 | CC(C)CNC(=O)c1ccccc1NC(=O)/C=C/c1cccc([N+](=O)[O-])c1 | inactive
53 | CCC(OCC(O)CN1CCN(CCN2C(=O)c3cccc4cccc(c34)C2=O)CC1)c1ccccc1 (centres undefined) | inactive
54 | Cc1cccc(-n2c(SCC(=O)Nc3ncc(Cl)cc3Cl)nc3ccccc32)c1 | 13.7% (active)
55 | CN(/N=C/c1cc([N+](=O)[O-])ccc1O)c1ccccc1 | 1.04%
56 | COc1ccc(NC(=O)c2ccc3c(c2)S(=O)(=O)c2ccccc2C3=O)cc1 | 1.25%
57 | O=C(N/N=C/c1ccc(-c2ccccc2[N+](=O)[O-])o1)[C@H]1C[C@@H]1c1ccccc1 | inactive
58 | CCOC(=O)c1cccc(C2=CC(=O)C[C@H](c3ccc(OC)cc3)C2)c1 | 11.8% (active)
59 | Cc1cc(C(=O)NCC(=O)OCC(=O)N(C2CCCCC2)C2CCCCC2)ccc1[N+](=O)[O-] | inactive
